Screening results (PubChem BioAssay)
In the library only some 12% were active in any assay of this set; here they are far more common.
L3MBTL1 inh – qHTS Assay for the Inhibitors of L3MBTL1; AID 485360, 2010; 230,000 tested, 0.66% active; Potency, µM (highest dose often 57.1 µM), inactives show top-dose activity, negative = inhibition, most hits filed as inhibitors; Lethal(3)malignant brain tumor-like protein 1 (Homo sapiens), Q9Y468; AlphaScreen L3MBTL1–H3K9me1 peptide binding; note: % is set by controls: 0 for no effect and ±100 for the full control effect; nearly all actives have a fitted effect of over 60% in size
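First, the protein-peptide complex forms for 30 min at room temperature (L3MBTL1 50 nM, biotinylated H3K9me1 peptide 75 nM). Next, compounds are pin-transferred and incubated 30 min. Finally, AlphaScreen beads are added and read after 30 min.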
JMJD2A Tudor – qHTS Assay for Inhibitors of JMJD2A-Tudor Domain; Lysine-specific demethylase 4A (Homo sapiens), O75164; AlphaScreen JMJD2A-Tudor / H3K4me3 peptide binding; Potency, µM (series often up to 114 µM), without a hit: at the highest dose activity change, negative = inhibition, actives largely listed as inhibitors; 390,000 tested, 4.4% active; AID 504339, 2011; note: % is set by controls: 0 for no effect and ±100 for the full control effect; nearly all actives have a fitted effect of over 50% in size
Sfp inh – qHTS Assay for Inhibitors of Bacillus subtilis Sfp phosphopantetheinyl transferase (PPTase). AID 1490, 2009. Biochemical Sfp PPTase activity, qHTS. 4'-phosphopantetheinyl transferase ffp (Bacillus subtilis), Q9F4F7. Potency, µM, for inactives: largest response in the series, negative = inhibition, usual class: inhibitors. 310,000 tested, 3.5% active;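 note: the enzyme is Sfp with the accession as filed and its product quenches rhodamine fluorescence; 0% = enzyme reaction without inhibitor and -100% = no enzyme wells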
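Buffer: 50 mM Hepes-Na pH 7.6, 10 mM MgCl2, 0.01% Nonidet P-40, 0.01% BSA. Enzyme 15 nM, pre-exposed to compound 15 min; substrates then added and fluorescence change tracked over 30 min.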
BAZ2B block – qHTS Assay for Inhibitors of BAZ2B. 360,000 tested, 4.4% active. Potency, µM (doses to about 114 µM), without a hit: at the top dose activity change, negative = inhibition, usual class: inhibitors. AID 504333, 2011. AlphaScreen BAZ2B-H3K14Ac peptide displacement; note: % is set by controls: 0 for no effect and ±100 for the full control effect; nearly all actives have a fitted effect of over 60% in size
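In this displacement format the biotinylated H3(5-23) peptide acetylated at Lys14 serves as ligand at 50 nM, with BAZ2B at 50 nM in PBS pH 7.4 containing 0.01% Tween-20. Donor and acceptor beads are 10 ug/mL final.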
G9a block – qHTS Assay for Inhibitors of Histone Lysine Methyltransferase G9a; Potency, µM (top dose mostly 102 µM), for the others: at the top dose activity, negative = inhibition, hits mostly inhibitors; G9a H3K9 monomethylation, AlphaScreen, 2 h; Histone-lysine N-methyltransferase EHMT2 (Homo sapiens), Q96KQ7; 350,000 tested, 8.8% active; note: % is set by controls: 0 for no effect and ±100 for the full control effect; nearly all actives have a fitted effect of over 75% in size
Target sequence (Q96KQ7 913-1193 limits assumed): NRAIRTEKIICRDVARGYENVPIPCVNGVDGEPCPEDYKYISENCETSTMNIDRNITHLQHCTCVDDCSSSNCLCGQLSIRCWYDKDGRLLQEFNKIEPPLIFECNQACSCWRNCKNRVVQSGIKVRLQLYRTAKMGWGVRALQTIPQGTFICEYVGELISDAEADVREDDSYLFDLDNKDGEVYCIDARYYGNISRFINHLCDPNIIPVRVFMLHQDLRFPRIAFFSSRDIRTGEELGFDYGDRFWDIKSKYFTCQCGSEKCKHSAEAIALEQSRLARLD
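Readings reflect AlphaScreen signal from monomethyl-H3K9 antibody detection. HMT at 20 nM; substrate b-H3K9 500 nM; cofactor SAM 20 uM; 2 h RT reaction; compounds tested as titrations in qHTS with 15 min preincubation.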
HP1b chromo inh – HTS for Inhibitors of HP1-beta Chromodomain Interactions with Methylated Histone Tails | AlphaScreen HP1-beta / biotin-H3K9me3 peptide binding | Potency, µM (titrated, usually from 114 µM), for the others: top-dose activity change, negative = inhibition, hits mostly inhibitors | Chromobox protein homolog 1 (Homo sapiens), P83916 | 390,000 tested, 0.56% active; note: nearly all actives have a fitted effect of over 70% in size
Target sequence (P83916 whole entry, looked up): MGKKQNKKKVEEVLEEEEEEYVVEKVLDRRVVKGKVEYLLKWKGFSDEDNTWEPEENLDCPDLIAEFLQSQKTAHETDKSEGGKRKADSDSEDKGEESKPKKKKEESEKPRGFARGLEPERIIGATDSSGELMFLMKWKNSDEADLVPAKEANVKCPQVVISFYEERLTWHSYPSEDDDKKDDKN
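HP1-beta protein (50 nM final) preincubated 30 min at room temperature with biotinylated H3(1-18)K9me3 peptide (50 nM) in PBS pH 7.4, 0.01% Tween-20, then compound added for 30 min. AlphaScreen streptavidin donor/nickel chelate acceptor beads (10 ug/mL final), 30 min dark, luminescence read.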
Numbers without * were called inactive; ? = inconclusive; / = no result shown; ! = a repeat was not active; [ ] = dose if it differs, or a comment. Calls come from the whole dose curve; as a rule, active = well fitted curve in the direction sought with a large enough effect; inconclusive = small, poorly fitted or top-dose-only effect, or another doubt; inactive = no such curve, though single readings can be large; an effect the other way counts as inactive or inconclusive. Potency is the fitted concentration of half-maximal effect.

SMILES | L3MBTL1 inh | JMJD2A Tudor | Sfp inh | BAZ2B block | G9a block | HP1b chromo inh
CSCC[C@H](NC(=O)[C@@H]1Cc2ccccc2CN1)C(=O)NC1CCCC1 | / | 0% | -5% | -20% | / | 20%
CC(C)c1nc2ccc(C(=O)NCCCN3CCN(c4ccccc4F)CC3)cc2o1 | / | -12% | / | -18% | 1%[59 µM] | 27%[57 µM]
CCOc1ccc(C(=O)NC(=S)Nc2ccc(N3CCCCC3)cc2)cc1[N+](=O)[O-] | -22% | ? | 20µM* | 8.9µM* | 6.3µM* | 11µM*
CCOC(=O)c1c(NC(=O)CN2C(=O)c3ccccc3C2=O)sc(Cc2ccc3c(c2)OCO3)c1C | -1% | -6% | 19% | 2% | 20% | 22%
CCC(Sc1nc2ccccc2c2nc(-c3ccccc3)nn12)C(=O)Nc1cccc(OC)c1 (stereo unspecified) | / | 1% | / | 4% | -2%[59 µM] | 45%
c1ccc(-c2nc(NCC3CCCO3)c3ccccc3n2)nc1 (stereo unspecified) | -8% | 89µM* | ? | ? | 11%[59 µM] | 53%
CCOc1ccccc1NC(=O)c1nc[nH]c1C(=O)Nc1ccccc1OCC | 0% | -20% | -7% | 56µM* | 13µM* | -2%
CCC(=O)N1CCc2cc(Br)cc(S(=O)(=O)CCC(=O)N3CCN(c4cc(C)ccc4C)CC3)c21 | / | -27% | / | ? | ? | -6%
O=C(CSc1n[nH]c(-c2ccncc2)n1)Nc1ccccc1Cl | 2% | -7% | / | 7% | 50µM* | 8%
COc1ccc2c(c1)CCCC(Br)C2=O (stereo unspecified) | / | 50µM* | / | / | / | ?
NC(=O)COC(=O)c1ccc(Cl)c(S(=O)(=O)N(Cc2ccccc2)c2ccc(Cl)cc2)c1 | -8% | ? | 18% | -1% | ? | -10%
COc1ccc(C/C(C)=N/Nc2nc(C)cc(=O)[nH]2)cc1 | / | -15% | 50µM* | -2% | 40µM* | 31%
CCCCNc1c(-c2ccc(SC(C)CC)cc2)nc2cnccn12 (stereo unspecified) | 6% | 56µM* | / | / | / | 24%
CC(C)c1ccccc1NC(=O)CCCC(=O)O | -6% | -7% | 6% | -2% | 11%[59 µM] | 18%
Cc1csc(Nc2ccccc2)[n+]1-c1ccccc1 | -6% | 22µM* | 6% | 45µM* | 10µM* | 28µM*
COc1ccccc1N1CCN(/N=C\c2cccnc2)CC1 | -5% | ? | ? | 79µM* | 40µM* | 17%
COc1ccc(NC(=O)c2cc([N+](=O)[O-])ccc2NC(=O)CNCc2ccccn2)c(OC)c1 | / | 79µM* | 45µM* | ? | 28µM* | -1%
CCC(C)Nc1nc(N)c([N+](=O)[O-])c(NCc2ccccc2)n1 (stereo unspecified) | / | 56µM* | -8% | ? | -23% | ?
COC(=O)c1cc2sc(Cl)cc2n1Cc1cc(C)ccc1C | / | 79% | / | 66% | 74%[59 µM] | 115%
CCOCCCNC(=O)c1cnc2sc(N3CCCCCC3)nn2c1=O | / | -17% | / | -12% | 11%[59 µM] | ?
Cn1c(SCC(=O)Nc2ccc(Cl)cc2F)nnc1-c1ccco1 | / | -13% | 10% | -12% | 45µM* | -14%
CCn1c(SCC(=O)NCCc2ccccc2)nnc1-c1cccs1 | -7% | -1% | 4% | 8% | 3%[59 µM] | 22%
Cc1ccc(C)c(N2CCN(C(=O)c3ccc(-c4nc(COc5ccccc5)c(C)o4)cc3)CC2)c1 | / | -24% | / | -35% | -44%[59 µM] | 22%
CC1=C(C(=O)Nc2ccccc2)C(c2ccc[nH]2)n2ncnc2N1 (stereo unspecified) | 1.6µM* | 22µM* | / | 8.9µM* | ? | -28%[57 µM]
S=C(c1ccc(-c2ccccc2Cl)o1)N1CCOCC1 | / | 40µM* | 14µM* | 40µM* | ? | ?
SMILES | L3MBTL1 inh | JMJD2A Tudor | Sfp inh | BAZ2B block | G9a block | HP1b chromo inh
N#Cc1ccccc1OCC(=O)Nc1ccc(N2CCOCC2)cc1N1CCOCC1 | -4% | -3% | / | 0% | -10%[12.7 µM] | 21%
CN(C)S(=O)(=O)c1cc(NC2CC(=O)N(c3ccc(F)cc3)C2=O)ccc1Cl (stereo unspecified) | -1% | -11% | 2% | -15% | 35µM* | 45%
COC(=O)c1scc(S(=O)(=O)C(C)C)c1N/N=C(\C#N)C(=O)c1ccc(Cl)cc1 | -25% | ? | -8% | -33% | 50µM* | -6%
CSc1nsc(SCC(=O)Nc2ccc(NC(C)=O)cc2)n1 | / | 3% | -5% | -13% | 17% | 13%
NCCCN(Cc1ccc(Cl)c(Cl)c1)c1ccccn1 | / | -31% | / | / | / | -2%
C[C@H](N)CCP(=O)(O)O | / | / | 2% | / | 39%[59 µM] | /
CCOCCCNC(=O)c1ccc2c(=O)n(CCCOCC)c(=S)[nH]c2c1 | / | -11% | 10% | -19% | 10µM* | 35%
COc1cc(OC)c(N(C)C(=O)Cn2ncc3c([nH]c4ccccc43)c2=O)cc1Cl | / | -18% | / | -12% | -5%[59 µM] | -16%
CC(C)c1ccc(S(=O)(=O)N2CCN(CC(=O)c3ccc(O)c(O)c3)CC2)cc1 | / | / | 22µM* | 40µM* | 8.9µM* | /
Cc1c(C(N)=O)sc(N)c1C(=O)OC(C)C | -3% | -16% | -18% | -24% | 40µM* | -22%
CC(Cc1cccc(C(F)(F)F)c1)NCCOC(=O)c1ccccc1 (stereo unspecified) | 9% | -1% | -5% | 0% | 13µM*! | 31%
CCOC(=O)c1ccc(NC(=O)Cn2cc(C(=O)C3CC3)c3ccccc32)cc1 | / | 5% | / | 1% | -6%[59 µM] | 26%
Oc1c(CN2CCCCC2)cc(Br)c2cccnc12 | ? | 22µM* | 45µM* | 28µM* | ? | 26%
COc1ccc(/C=C(\NC(=O)c2ccc(C)cc2)C(=O)NCCCn2ccnc2)cc1 | / | -18% | 24% | 50µM* | 5% | 23%
CCN1CCN(C(=O)c2ccc(-c3nc4ccccc4s3)s2)CC1 | 6% | -12% | 1% | 1% | -43% | 13%
COc1ccc(S(=O)(=O)N2CCOCC2)cc1NC(=O)Cc1cccs1 | -4% | -12% | / | 5% | -4%[2.33 µM] | 18%
Cc1ccc(Cn2c(C)c(CNCc3ccccc3F)c(C(=O)O)c2C)cc1 | / | -9% | / | -16% | 4%[59 µM] | 18%
CC(=O)c1cccc(NC(=O)COC(=O)c2ccccn2)c1 | / | 0% | 22% | ? | 12%[59 µM] | 23%
COc1ccc(/C=C2\CCc3ccccc3C2=O)cc1CN1CCOCC1 | ? | ? | 7% | ? | 35µM* | -20%
COc1ccccc1CN1CC[C@@]2(CCCN(C(=O)c3c(C)noc3C)C2)C1 | / | / | -1% | / | -1%[12.7 µM] | /
